# Data published in PubChem BioAssay AID652104 (National Center for Advancing Translational Sciences (NCATS), 2013).
# About 7,200 (1.8%) of roughly 410,000 compounds were called active. About 7% were inconclusive and are not listed. This is one part of a sample in which actives are shown more often than they occur. Calls follow the shape of the dose curve; as a rule, active = well fitted activation curve with a large enough effect; inconclusive = small, poorly fitted or top-dose-only effect, or another doubt; inactive = no such curve, though single readings can be large or run the other way.
# Experiment: qHTS of TDP-43 Inhibitors; also: nearly all actives have a fitted effect of over 50% in size; as to growth rescue (activation): % of control where 0% means no effect
# Conditions: TDP-43 expressing yeast growth rescue, BacTiter-Glo, 24 h; series mostly up to 46.1 µM; growth rescue (activation): at the top concentration
# Outline: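 Yeast expressing TDP-43 (pregrown in raffinose, seeded at OD600=0.02 in galactose medium) exposed to compounds 24 hr at 30 deg C. Growth read by BacTiter-Glo luminescence; rescue of toxicity appears as increased signal.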
# Potency is read from the fitted curve at half-maximal effect.
SMILES,growth rescue (activation),Potency
COc1ccc(CNC(=O)CSc2nc3ccccc3nc2Cc2ccccc2)cc1,8.1% (inactive),–
COc1ccc(C2=NS(=O)(=O)N(C)C(C(=O)N(C)Cc3ccccc3)=C2)cc1,23.4% (inactive),–
O=C(CNC(=O)Cc1ccccc1)NCC(=O)OCC(=O)c1ccccc1Cl,-11.4% (inactive),–
C=CCN1C(=O)C(O)(CC(=O)c2ccc(Cl)cc2)c2ccccc21 (stereo unspecified),1.69% (inactive),–
O=c1[nH]c2cc(Br)ccc2n2cccc12,–,10 µM (active)
Cc1cc(=O)c2cc(C(=O)Nc3cccc(C)c3C)ccc2[nH]1,0% [at 9.22 µM] (inactive),–
CCOC(=O)c1cccc(NS(=O)(=O)c2cc(-c3cnc(C)o3)ccc2OC)c1,22.8% (inactive),–
CN(c1ccccc1)S(=O)(=O)c1cc(C(=O)OCC(=O)N2CCN(C(=O)c3ccco3)CC2)ccc1Cl,14.5% (inactive),–
CCOc1ccc(NC(=O)C2CCN(S(=O)(=O)c3cc(-c4noc(C)n4)ccc3C)CC2)cc1,-15% (inactive),–
CCOc1ccc(/C=C/C(=O)N(CC)CC(=O)NCc2cccs2)cc1OC,0% (inactive),–
COc1cccc(C(=O)NCC(=O)OCc2cc(=O)n3ccsc3n2)c1,3.19% (inactive),–
CCCCOc1ccc(NC(=O)CSCC(=O)OCC)cc1,–,12.6 µM (active)
O=S(=O)(c1ccc2nc(N3CCN(c4cccc(Cl)c4)CC3)ccc2c1)N1CCCCC1,4.2% (inactive),–
CCOc1ccc(OCC)c(NC(=O)c2cc(C)nc3c2c(C)nn3-c2cccc(Cl)c2C)c1,19.8% [at 9.22 µM] (inactive),–
Cc1nc2sc(C(=O)c3ccccc3)c(N)c2c2c1CCCC2,–,22.4 µM (active)
O=C(Nc1nc2c(s1)CCCC2)c1ccccc1F,22.7% (inactive),–

SMILES,growth rescue (activation),Potency
COc1ccc(Cn2c(=O)sc3ccccc32)cc1OC,–,11.2 µM (active)
CC(C)(C)Nc1c(-c2cccs2)nc2ccccn12,-18.1% (inactive),–
COc1ccc(OC)c(CCNC(=O)c2nn(C)c3c2CS(=O)(=O)c2ccccc2-3)c1,17.4% (inactive),–
COc1ccc(-c2nc(Cn3c(=O)cc(C)c4c(C)nn(-c5ccccc5)c43)c(C)o2)cc1OC,-1.69% (inactive),–
COc1ccc(C)cc1-n1c(-c2ccc(C)cc2)cc2c1CC(C)(C)CC2=O,6.79% (inactive),–
CCOc1ccc(CNC(=O)c2cc(-c3ccc(Cl)s3)nc3ccccc23)cc1,22.8% (inactive),–
O=C(c1ccc(CN2CCOCC2)cc1)N1CCN(c2ccccc2F)CC1,3.14% (inactive),–
COc1ccccc1Nc1cc(C(=O)NCCCN(C)C2CCCCC2)c2ccccc2n1,-13.9% (inactive),–
O=C1[C@@H]2C(c3cccnc3)=NO[C@@H]2C(=O)N1c1ccc(Cl)cc1Cl,–,35.5 µM (active)
O=C1C=C(c2cccc(Cl)c2)C[C@@H](c2ccc(F)cc2)C1,–,22.4 µM (active)
Cc1oc2cc([N+](=O)[O-])c(O)c([N+](=O)[O-])c2c1C(=O)c1ccc(Br)cc1,-43.2% [at 9.22 µM] (inactive),–
Cc1cccc(-c2nc(SCc3ccc(Br)cc3)n3[nH]c(=O)cc3n2)c1,8.73% (inactive),–
CCc1nnc(SCc2nc(-c3cccc(C)c3)oc2C)c2cc3sc(C)cc3n12,9.11% (inactive),–
O=c1cc(-c2ccccc2)n2c(SCc3ccccc3)nnc2[nH]1,19% (inactive),–
Cc1cc(C)c(-c2n[nH]c3c2C(c2ccccc2F)N(CCO)C3=O)c(O)c1 (stereo unspecified),6.01% (inactive),–
